# Laboratory results reported in the supplement of paper PMC10849652.
# Of roughly 8,800 targets only a part is listed; those with a hit were picked by preference. About 0.5% of all pairs of compound and target were hits. Unmarked numbers belong to inactive results.
# Assays:
# Assay in all cases: log2 fold change, soluble protein after heating vs DMSO (PISA); higher = thermal stabilisation; K562 lysate, 10 uM; active = over 0.2 and 3.5 SD of the protein, either way, in both replicates (recomputed)
# vemurafenib = compound: CCCS(=O)(=O)Nc1ccc(F)c(C(=O)c2c[nH]c3ncc(-c4ccc(Cl)cc4)cc23)c1F [vemurafenib]
# Outline: (§1)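 Log-two fold change in thermal stability relative to solvent controls is reported from duplicates. For each sample, crude K562 extract from dounce-homogenised pellets in PBS pH 7.4 with 1 mM MgCl2, at 1 mg/mL protein, was treated with 10 μM compound for 30 min. Aliquots heated for 3 min across 48°C-58°C were pooled, brought to 0.5% NP-40 at 4°C and cleared at 21,000xg for 90 min. The supernatant was quantified by TMTpro 16plex LC-MS/MS with channel sums equalised.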
# [1] = compound: CCCS(=O)(=O)Nc1ccc(F)c(C(=O)c2c[nH]c3ncc(Cl)cc23)c1F
# Outline: as §1
# barasertib = compound: CCN(CCCOc1ccc2c(Nc3cc(CC(=O)Nc4cccc(F)c4)[nH]n3)ncnc2c1)CCOP(=O)(O)O [barasertib]
# Outline: as §1
# [2] = compound: CC[C@@H]1C(=O)N(C)c2cnc(Nc3ccc(C(=O)NC4CCN(C)CC4)cc3OC)nc2N1C1CCCC1
# Outline: as §1
# volasertib = compound: CC[C@@H]1C(=O)N(C)c2cnc(Nc3ccc(C(=O)N[C@H]4CC[C@H](N5CCN(CC6CC6)CC5)CC4)cc3OC)nc2N1C(C)C [volasertib]
# Outline: as §1
# [3] = compound: CCn1c(C(=O)N(C2CC2)C2CC2)cc2c3c(ncn3C)c(Nc3cc(C)n(C)n3)nc21
# Outline: as §1
# [4] = compound: CCn1cc(-c2ccnc3[nH]c(-c4cccc(CN(C)C)c4)cc23)c(-c2ccc(NC(=O)N(C)C)cc2)n1
# Outline: as §1
# [5] = compound: CN1CCC(CNc2ccc3ncc(-c4cccc(OC(F)(F)F)c4)n3n2)CC1
# Outline: as §1
# saracatinib = compound: CN1CCN(CCOc2cc(OC3CCOCC3)c3c(Nc4c(Cl)ccc5c4OCO5)ncnc3c2)CC1 [saracatinib]
# Outline: as §1
# sotrastaurin = compound: CN1CCN(c2nc(C3=C(c4c[nH]c5ccccc45)C(=O)NC3=O)c3ccccc3n2)CC1 [sotrastaurin]
# Outline: as §1
# alvocidib = compound: CN1CC[C@H](c2c(O)cc(O)c3c(=O)cc(-c4ccccc4Cl)oc23)[C@H](O)C1 [alvocidib]
# Outline: as §1
# Tubastatin A = compound: CN1CCc2c(c3ccccc3n2Cc2ccc(C(=O)NO)cc2)C1 [Tubastatin A]
# Outline: as §1
# [6] = compound: CNC(=O)C1=CC=CC=C1NC2=NC(=NC=C2Cl)NC3=C(C=C(C=C3)N4CCOCC4)OC
# Outline: as §1
# defactinib = compound: CNC(=O)c1ccc(Nc2ncc(C(F)(F)F)c(NCc3nccnc3N(C)S(C)(=O)=O)n2)cc1 [defactinib]
# Outline: as §1
# [7] = compound: CNc1nc(-c2ccc3c(N)n[nH]c3c2)cc(N2C[C@@H](C(=O)NC3CCCCC3)CC[C@H]2C)n1
# Outline: as §1
# encorafenib = compound: COC(=O)N[C@@H](C)CNc1nccc(-c2cn(C(C)C)nc2-c2cc(Cl)cc(NS(C)(=O)=O)c2F)n1 [encorafenib]
# Outline: as §1
# [8] = compound: COC(=O)[C@H](CCSC)NC(=O)C1=C(C=C(C=C1)NC[C@H](CS)N)C2=CC=CC=C2
# Outline: as §1
# alisertib = compound: COc1cc(Nc2ncc3c(n2)-c2ccc(Cl)cc2C(c2c(F)cccc2OC)=NC3)ccc1C(=O)O [alisertib]
# Outline: as §1
# [9] = compound: COc1cc2nc(-c3cc(F)ccc3O)nc(N[C@@H]3CNC[C@H]3C(C)(C)O)c2cc1OC
# Outline: as §1
# gefitinib = compound: COc1cc2ncnc(Nc3ccc(F)c(Cl)c3)c2cc1OCCCN1CCOCC1 [gefitinib]
# Outline: as §1
# UniProt Q9UHQ1, sequence (Q9UHQ1 whole entry, looked up): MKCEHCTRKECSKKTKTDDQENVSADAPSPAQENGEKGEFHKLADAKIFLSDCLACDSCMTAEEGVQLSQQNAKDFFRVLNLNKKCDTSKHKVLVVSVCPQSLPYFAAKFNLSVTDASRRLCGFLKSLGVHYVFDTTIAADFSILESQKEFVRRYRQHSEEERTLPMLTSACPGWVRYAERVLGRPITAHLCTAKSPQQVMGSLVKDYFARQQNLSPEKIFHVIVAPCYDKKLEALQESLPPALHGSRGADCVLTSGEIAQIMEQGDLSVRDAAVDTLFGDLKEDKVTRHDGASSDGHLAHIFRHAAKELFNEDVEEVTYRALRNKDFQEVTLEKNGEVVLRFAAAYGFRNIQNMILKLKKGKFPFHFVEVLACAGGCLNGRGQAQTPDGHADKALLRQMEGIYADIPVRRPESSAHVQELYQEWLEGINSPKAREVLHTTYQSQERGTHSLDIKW
# UniProt Q92621, sequence (Q92621 whole entry, looked up): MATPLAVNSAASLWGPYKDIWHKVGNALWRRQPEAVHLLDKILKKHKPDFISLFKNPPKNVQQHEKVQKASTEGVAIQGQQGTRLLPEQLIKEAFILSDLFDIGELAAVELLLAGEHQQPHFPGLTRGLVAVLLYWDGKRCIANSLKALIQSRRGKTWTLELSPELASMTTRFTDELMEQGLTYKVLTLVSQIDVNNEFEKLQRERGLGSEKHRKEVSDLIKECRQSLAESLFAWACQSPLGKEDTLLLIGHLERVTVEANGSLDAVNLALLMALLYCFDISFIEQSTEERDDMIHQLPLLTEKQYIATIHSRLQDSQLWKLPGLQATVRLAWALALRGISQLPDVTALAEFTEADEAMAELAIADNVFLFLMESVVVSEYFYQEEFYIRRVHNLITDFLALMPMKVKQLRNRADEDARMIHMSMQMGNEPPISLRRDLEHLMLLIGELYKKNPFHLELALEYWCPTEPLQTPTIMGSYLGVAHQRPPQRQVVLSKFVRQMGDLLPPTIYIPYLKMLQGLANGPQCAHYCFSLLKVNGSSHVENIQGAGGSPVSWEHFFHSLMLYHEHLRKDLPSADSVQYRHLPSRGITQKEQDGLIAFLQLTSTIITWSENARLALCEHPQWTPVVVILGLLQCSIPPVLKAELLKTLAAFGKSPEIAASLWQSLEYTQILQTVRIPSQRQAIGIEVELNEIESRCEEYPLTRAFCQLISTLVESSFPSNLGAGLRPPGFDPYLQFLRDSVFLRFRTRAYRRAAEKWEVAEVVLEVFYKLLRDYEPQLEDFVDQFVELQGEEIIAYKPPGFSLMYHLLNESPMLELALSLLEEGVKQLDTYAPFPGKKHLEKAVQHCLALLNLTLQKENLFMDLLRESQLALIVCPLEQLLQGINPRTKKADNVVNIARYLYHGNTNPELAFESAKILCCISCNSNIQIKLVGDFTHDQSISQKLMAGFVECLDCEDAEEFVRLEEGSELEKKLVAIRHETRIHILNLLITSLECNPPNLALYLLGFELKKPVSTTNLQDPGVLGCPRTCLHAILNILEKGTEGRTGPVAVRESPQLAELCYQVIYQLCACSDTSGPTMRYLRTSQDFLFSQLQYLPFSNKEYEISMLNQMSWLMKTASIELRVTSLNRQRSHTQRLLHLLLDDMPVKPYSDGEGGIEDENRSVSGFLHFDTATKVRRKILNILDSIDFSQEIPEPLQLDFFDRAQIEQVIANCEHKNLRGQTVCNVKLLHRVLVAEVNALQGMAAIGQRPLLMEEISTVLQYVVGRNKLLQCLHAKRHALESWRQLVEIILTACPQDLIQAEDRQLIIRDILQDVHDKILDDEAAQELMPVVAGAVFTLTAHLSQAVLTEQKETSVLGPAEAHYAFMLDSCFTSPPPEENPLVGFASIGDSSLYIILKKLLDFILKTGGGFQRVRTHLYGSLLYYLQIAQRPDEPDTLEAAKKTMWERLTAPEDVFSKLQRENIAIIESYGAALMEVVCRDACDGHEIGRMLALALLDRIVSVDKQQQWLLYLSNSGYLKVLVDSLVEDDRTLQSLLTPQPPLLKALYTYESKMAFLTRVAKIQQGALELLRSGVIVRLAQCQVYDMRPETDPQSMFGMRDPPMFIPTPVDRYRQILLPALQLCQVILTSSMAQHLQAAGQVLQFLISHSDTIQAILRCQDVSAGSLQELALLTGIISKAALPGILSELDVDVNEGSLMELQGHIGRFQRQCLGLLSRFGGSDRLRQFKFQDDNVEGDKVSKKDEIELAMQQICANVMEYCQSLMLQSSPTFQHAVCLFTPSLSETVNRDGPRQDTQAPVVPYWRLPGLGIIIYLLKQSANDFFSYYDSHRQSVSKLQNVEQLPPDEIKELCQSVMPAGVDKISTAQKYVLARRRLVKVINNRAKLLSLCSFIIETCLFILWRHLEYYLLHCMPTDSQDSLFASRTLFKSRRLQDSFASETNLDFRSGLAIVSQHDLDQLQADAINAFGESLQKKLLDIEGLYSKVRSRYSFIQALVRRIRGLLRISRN
# UniProt P49757, sequence (P49757 whole entry, looked up): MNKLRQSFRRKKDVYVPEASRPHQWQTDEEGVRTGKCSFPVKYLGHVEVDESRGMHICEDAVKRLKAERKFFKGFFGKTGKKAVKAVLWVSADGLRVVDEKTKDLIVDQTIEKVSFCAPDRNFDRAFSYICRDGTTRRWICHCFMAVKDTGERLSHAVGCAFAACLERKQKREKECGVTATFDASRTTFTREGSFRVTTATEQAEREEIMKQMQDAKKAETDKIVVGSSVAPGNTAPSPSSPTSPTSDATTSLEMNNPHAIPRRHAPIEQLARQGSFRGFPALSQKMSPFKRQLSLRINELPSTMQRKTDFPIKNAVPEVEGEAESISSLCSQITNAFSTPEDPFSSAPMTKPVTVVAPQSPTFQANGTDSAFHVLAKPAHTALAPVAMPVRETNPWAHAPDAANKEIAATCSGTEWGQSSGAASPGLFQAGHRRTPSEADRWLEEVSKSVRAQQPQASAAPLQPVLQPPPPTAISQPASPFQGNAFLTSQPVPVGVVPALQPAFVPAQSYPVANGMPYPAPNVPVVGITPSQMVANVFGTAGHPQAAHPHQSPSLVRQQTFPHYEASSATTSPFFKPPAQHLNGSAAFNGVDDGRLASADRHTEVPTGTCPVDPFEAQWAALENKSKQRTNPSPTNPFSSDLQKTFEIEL
# UniProt Q9H3P2, sequence (Q9H3P2 whole entry, looked up): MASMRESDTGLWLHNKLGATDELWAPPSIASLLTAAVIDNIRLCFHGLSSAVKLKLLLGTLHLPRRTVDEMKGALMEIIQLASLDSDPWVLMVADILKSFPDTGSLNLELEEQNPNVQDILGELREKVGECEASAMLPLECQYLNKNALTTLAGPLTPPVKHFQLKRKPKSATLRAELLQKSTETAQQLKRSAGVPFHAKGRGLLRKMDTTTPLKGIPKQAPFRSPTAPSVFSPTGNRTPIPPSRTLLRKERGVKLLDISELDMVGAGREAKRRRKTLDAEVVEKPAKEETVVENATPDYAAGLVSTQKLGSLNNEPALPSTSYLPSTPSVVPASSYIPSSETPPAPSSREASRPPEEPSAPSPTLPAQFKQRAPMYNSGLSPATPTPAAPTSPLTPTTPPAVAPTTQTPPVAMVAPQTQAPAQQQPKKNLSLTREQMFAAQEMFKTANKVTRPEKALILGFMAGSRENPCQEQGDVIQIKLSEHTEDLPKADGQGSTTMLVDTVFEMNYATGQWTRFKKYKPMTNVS
# UniProt P03886, sequence (P03886 whole entry, looked up): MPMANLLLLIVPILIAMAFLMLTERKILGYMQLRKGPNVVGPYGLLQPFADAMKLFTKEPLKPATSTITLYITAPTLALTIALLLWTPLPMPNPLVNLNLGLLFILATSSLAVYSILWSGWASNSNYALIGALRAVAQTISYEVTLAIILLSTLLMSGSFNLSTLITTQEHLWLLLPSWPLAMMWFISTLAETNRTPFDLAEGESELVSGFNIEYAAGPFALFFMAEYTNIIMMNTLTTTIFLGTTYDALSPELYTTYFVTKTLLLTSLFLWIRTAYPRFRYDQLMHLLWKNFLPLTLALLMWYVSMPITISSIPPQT
# UniProt Q96IY1, sequence (Q96IY1 whole entry, looked up): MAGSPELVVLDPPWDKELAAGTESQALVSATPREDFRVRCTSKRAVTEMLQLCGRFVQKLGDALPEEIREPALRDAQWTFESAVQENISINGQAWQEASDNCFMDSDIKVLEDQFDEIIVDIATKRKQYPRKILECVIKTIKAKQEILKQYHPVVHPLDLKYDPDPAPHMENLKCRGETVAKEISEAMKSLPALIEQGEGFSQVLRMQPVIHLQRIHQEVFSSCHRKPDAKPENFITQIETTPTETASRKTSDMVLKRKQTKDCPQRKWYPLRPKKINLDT
# UniProt Q08J23, sequence (Q08J23 whole entry, looked up): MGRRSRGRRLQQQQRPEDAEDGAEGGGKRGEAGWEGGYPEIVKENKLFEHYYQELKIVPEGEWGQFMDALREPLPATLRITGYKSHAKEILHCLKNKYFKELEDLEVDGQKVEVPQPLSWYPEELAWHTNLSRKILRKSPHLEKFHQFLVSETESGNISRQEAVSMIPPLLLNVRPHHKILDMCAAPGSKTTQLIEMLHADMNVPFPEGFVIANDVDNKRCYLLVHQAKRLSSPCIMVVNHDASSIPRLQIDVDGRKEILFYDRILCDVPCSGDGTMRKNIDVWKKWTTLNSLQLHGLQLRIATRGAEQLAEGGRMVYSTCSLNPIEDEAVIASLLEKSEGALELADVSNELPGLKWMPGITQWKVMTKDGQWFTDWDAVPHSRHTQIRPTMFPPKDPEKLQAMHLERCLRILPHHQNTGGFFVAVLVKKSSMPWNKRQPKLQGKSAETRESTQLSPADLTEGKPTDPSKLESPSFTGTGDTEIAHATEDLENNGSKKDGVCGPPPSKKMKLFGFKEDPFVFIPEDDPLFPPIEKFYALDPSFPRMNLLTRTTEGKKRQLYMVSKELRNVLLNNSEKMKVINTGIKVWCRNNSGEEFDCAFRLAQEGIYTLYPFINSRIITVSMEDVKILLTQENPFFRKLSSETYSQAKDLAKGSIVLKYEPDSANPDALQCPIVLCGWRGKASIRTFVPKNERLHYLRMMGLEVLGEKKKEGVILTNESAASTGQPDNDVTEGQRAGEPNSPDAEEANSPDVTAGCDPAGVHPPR
Target,log2 fold change (vemurafenib),log2 fold change [1],log2 fold change (barasertib),log2 fold change [2],log2 fold change (volasertib),log2 fold change [3],log2 fold change [4],log2 fold change [5],log2 fold change (saracatinib),log2 fold change (sotrastaurin),log2 fold change (alvocidib),log2 fold change (Tubastatin A),log2 fold change [6],log2 fold change (defactinib),log2 fold change [7],log2 fold change (encorafenib),log2 fold change [8],log2 fold change (alisertib),log2 fold change [9],log2 fold change (gefitinib)
NFAT5 isoform 5 (UniProt O94916),0.019,-0.007,-0.041,0.043,-0.016,0.042,-0.003,0.044,0.038,0.044,-0.026,0.003,-0.027,0.007,0.077,0.043,-0.041,-0.072,-0.01,0.454 (active)
MT-ND1 (UniProt P03886),-0.074,0.012,0.056,-0.068,-0.04,-0.096,-0.355,0.066,0.075,0.038,-0.149,-0.037,0.043,0.081,0.014,0.046,-0.051,0.032,-0.073,0.087
PAN2 isoform 2 (UniProt Q504Q3),0.072,0.031,0.03,0.041,-0.132,0.031,0.006,-0.04,-0.021,0.018,-0.023,-0.025,-0.018,-0.099,-0.046,0.08,-0.041,0,-0.043,-0.044
MYO1C (UniProt O00159),-0.016,0.039,-0.012,-0.042,-0.046,0.101,-0.025,-0.018,-0.019,0.028,0.029,-0.114,-0.057,0.052,-0.045,0.076,0.049,0.008,0.01,-0.02
NELFA (UniProt Q9H3P2),0.015,0.02,-0.005,-0.016,-0.083,0.007,0.037,-0.037,-0.013,0.029,0.036,-0.139,0.022,0.056,0.051,0,0.025,0.006,-0.006,-0.015
MRPS31 (UniProt Q92665),0.043,-0.001,-0.011,0.041,-0.004,-0.026,-0.046,0.034,0.014,0.021,-0.023,0.002,-0.029,0.024,0.018,0.006,-0.02,0.007,-0.017,-0.014
NARF (UniProt Q9UHQ1),0.035,0.035,0.028,0.011,0.135,-0.025,-0.055,0.014,0.023,0.049,0.001,0.011,0.031,-0.015,-0.014,0.047,0.003,-0.021,-0.019,-0.007
NUDT4 isoform 2 (UniProt Q9NZJ9),0.009,0.021,-0.05,0.013,0.005,-0.018,-0.068,0.058,0.076,0,-0.001,-0.101,0.01,-0.07,0.073,0.025,-0.129,0.012,0.003,-0.023
NUMB (UniProt P49757),0.001,0.001,0.028,0.06,-0.015,0.008,0.055,-0.061,0.024,-0.134,-0.021,-0.125,-0.028,-0.02,0.026,0.094,0.013,-0.031,-0.007,0.052
NUP205 (UniProt Q92621),0.007,0.017,0.038,-0.047,-0.074,0.027,-0.075,-0.064,0.043,0.022,-0.02,-0.078,0.012,0.015,-0.003,0.016,-0.081,0.008,0,-0.018
NSL1 (UniProt Q96IY1),-0.017,0,-0.06,0.005,0.007,0.048,-0.016,0.047,0.012,0.005,-0.026,-0.084,0.016,0.034,-0.004,-0.055,0.094,0.019,-0.014,-0.004
NUP133 (UniProt Q8WUM0),0.009,0.014,0.01,-0.028,-0.081,0.05,-0.047,0.04,0.014,0.038,-0.08,-0.111,-0.007,0.035,-0.028,0.039,0.002,-0.009,0.011,-0.003
NSUN2 (UniProt Q08J23),0.028,0.004,-0.006,-0.032,0.004,0.037,0.081,-0.022,0.006,0.005,0.019,-0.097,-0.018,0.007,-0.024,-0.011,0.096,0.014,-0.007,-0.02
PARP14 (UniProt Q460N5),0.067,0.062,0.038,0.007,0.001,0.003,-0.08,0.075,0.119,-0.058,0.009,-0.238,-0.15,-0.007,-0.09,0.021,0.082,-0.127,0,-0.014
MSH3 (UniProt P20585),-0.004,0.048,-0.001,0.036,-0.031,-0.034,-0.025,0.031,0.038,0.039,0.021,-0.004,0.008,0.023,0.057,0.02,-0.013,-0.027,0.006,-0.012
NUDT5 (UniProt Q9UKK9),-0.019,-0.001,-0.042,0.043,0.015,-0.054,-0.267,0.27 (active),-0.022,0.034,-0.137,0.052,-0.01,0.072,-0.018,0.034,0.006,0.004,0.003,-0.002
